Source: PubChem
KB-V1 MDR tox: KB-V1 MDR subline cytotoxicity. 400,000 compounds, 3.4% hits. Potency, µM (highest dose often 46.1 µM), actives largely listed as cytotoxic. AID 1347076. KB-V1 MDR cells viability, CellTiter-Glo, 72 h; also: % is scaled to controls: 0 for no effect and ±100 for the full control effect; nearly all actives have a fitted effect of over 60% in size
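Luminescent ATP read-out (CellTiter-Glo, 10 min) measures survival of drug-selected KB-V1 MDR cells after 72 h, 37 degrees C compound exposure. Medium: phenol-red-free DMEM, 10% FBS. Values from fitted concentration-response curves.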
MCF10A rerep: induces DNA re-replication in MCF 10a normal breast cells. MCF 10A DNA re-replication, Hoechst nuclear intensity, 48 h. Potency, µM (titrated, usually from 46.1 µM), for the others: at the top dose activity, positive = re-replication, usual class: activators. 350,000 compounds, 2.9% hits; also: % of control where 0% means no effect; nearly all actives have a fitted effect of over 50% in size
SW480 rerep: DNA re-replication induction in SW480 cells | SW480 DNA re-replication, Hoechst DNA content imaging, 48 h | Potency, µM (doses to about 46.1 µM), for the others: at the top dose re-replication activation, usual class: activators | 340,000 compounds, 1.8% hits; also: % of control where 0% means no effect; nearly all actives have a fitted effect of over 55% in size
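Treated cells incubate 48 hr (37 C, 5% CO2), are stained 40 min with Hoechst, and nuclear fluorescence is enumerated; a rise in nuclei with high DNA signal marks re-replication.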
KB-3-1 cytotox: kills parental KB-3-1 adenocarcinoma cells; KB-3-1 viability, CellTiter-Glo ATP luminescence, 72 h; Potency, µM (series often up to 46.1 µM), most hits filed as cytotoxic; 400,000 compounds, 1.4% hits; also: % is scaled to controls: 0 for no effect and ±100 for the full control effect; nearly all actives have a fitted effect of over 60% in size
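Multi-concentration cytotoxicity screen in KB-3-1 cells grown in DMEM lacking phenol red with 10% FBS. After 72 h at 37 °C with compound, ATP-dependent luminescence was recorded.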
HT1080NT lethal: kills 2HG-producing HT-1080-NT fibrosarcoma cells. Potency, µM (series often up to 46.1 µM), without a hit: at the highest dose activity, negative = less viability, usual class: cytotoxic. HT-1080-NT fibrosarcoma viability, CellTiter-Glo ATP luminescence, 48 h. 360,000 compounds, 1.6% hits;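 also: NT is the 2HG producing partner of a matched IDH1 knockdown line; 0% = DMSO-treated cells and -100% = media-only wells without cells; nearly all actives have a fitted effect of over 55% in size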
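HT-1080-NT; 750 cells/well; 5% FBS RPMI; 48 h compound, 37 degrees C; CellTiter-Glo luminescence; curve fitting and curve-class assignment.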
HT1080 IDH1KD tx: kills HT-1080 cells with IDH1 knockdown; HT-1080 IDH1 knockdown viability, ATP luminescence, 48 h; Potency, µM (series often up to 46.1 µM), for the others: at the top dose activity, negative = toxicity, actives largely listed as cytotoxic; 360,000 compounds, 2% hits; AID 686971;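 also: 0% = DMSO wells and -100% = cell-free medium wells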
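Knockdown cells (IDH1KD HT-1080) received compounds 2 h after plating at 750 cells/well and were kept 48 h at 37 °C in 5% FBS RPMI. A CellTiter-Glo luminescence read gave % activity for curve fitting.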
Active calls of the source: *; i = inactive; ? = inconclusive; nt = no result shown; ! = a repeat was not active; [ ] = remark or other dose. The list is not random: actives were taken first. Their share in the collection is about 7.9%. Calls follow the shape of the dose curve; as a rule, active = well fitted curve in the direction sought with a large enough effect; inconclusive = small, poorly fitted or top-dose-only effect, or another doubt; inactive = no such curve, though single readings can be large; an effect the other way counts as inactive or inconclusive. Potency is read from the fitted curve at half-maximal effect.

SMILES	KB-V1 MDR tox	MCF10A rerep	SW480 rerep	KB-3-1 cytotox	HT1080NT lethal	HT1080 IDH1KD tx
Cc1cc(Br)c(OCc2ccc(C(=O)N/N=C/c3ccc[nH]3)cc2)c(Br)c1	?	?	3.7µM*	2.6µM*	0.82µM*	1µM*
COc1ccccc1NC(=O)Nc1cnccn1	4.1µM*	2%	-3%	?	14%	14%
O=C(NC(c1ccc2ccccc2n1)c1cccs1)C1CCN(Cc2cccc(C(F)(F)F)c2)CC1 (stereo unspecified)	?	nt	nt	?	?	16µM*
CC(CN1CCCCC1)OC(=O)CCc1ccccc1 (stereo unspecified)	i	22%	4%	?	2%	10%
Cc1c(Cl)c(=O)oc2cc(OC(C)C)ccc12	21µM*	0%	-2%	i	2%	-2%
O=C(CCl)Nc1ccc2c(c1)OCO2	?	94%	?	15µM*	9.2µM*	18µM*
CCOc1c(Br)ccc2c1sc1nc[nH]c(=O)c12	21µM*	?	6%	?	-2%	1%
CCNc1ccc(S(=O)(=O)N(C)C)cc1NCC(=O)Nc1ccc(Br)cc1F	16µM*	5%	2%	i	-5%	-2%
CC(=O)COc1cc(C)cc2oc(=O)cc(-c3ccccc3)c12	i	-6%	0%	i	6%	6%
COc1ccc(-c2cc(C(=O)Nc3sc4c(c3C(N)=O)CCC(C)C4)no2)cc1 (stereo unspecified)	i	nt	nt	i	nt	nt
CCC(CC)N1CCN(C(=O)c2cccc(Cl)c2)CC1	i	-28%	-24%[1.84 µM]	i	15%	20%
CCc1ccc(C(=O)Cn2ccsc2=N)cc1	18µM*	12%	7%	?	-13%	-4%
CC(C)CCNC(=O)c1c[nH]c2ccc(S(=O)(=O)N3CCOCC3)cc2c1=O	?	2%	-16%	i	7%	5%
CCn1nc(NC(=O)c2ccco2)c2cc3cc(C)ccc3nc21	?	?	18µM*	i	-1%	0%
Nc1nonc1-n1nnc(C(=O)N/N=C/c2ccc(Cl)cc2Cl)c1CN1CCCC1	i	-3%	3.7µM*	i	-5%	-3%
COc1ccc(NC(=O)CSc2nc3ccc(OC)cc3[nH]2)cc1	i	-3%	-7%	i	0%	0%
COc1ccc(C(=O)C(OC(=O)c2ccccc2Cl)c2ccccc2)cc1 (stereo unspecified)	i	1%	-11%	i	5%	0%
Cn1c(-c2cccc(F)c2)nc2c1c(=O)[nH]c(=O)n2Cc1ccccc1	i	2%	-24%	i	?	?
O=[N+]([O-])c1cc(S(=O)(=O)N2CCCCCC2)ccc1F	i	4.6µM*	nt	?	?	?
CCOC(=O)c1ccc(NC(=S)Nc2cccc(C)n2)cc1	i	?	4%	i	-2%	-1%
COC(CNC(=O)c1ccc2c3c(onc13)-c1ccccc1C2=O)OC	i	?	?	?	23µM*	?
CN(c1ccccc1)S(=O)(=O)c1ccc(NC(=O)c2ccccc2)cc1	?	17%	-7%	?	2%	-3%
Cc1ccc(C(C)C)c(OCC(=O)Nn2c(=O)[nH]c3ccccc3c2=O)c1	21µM*	0%	-2%	i	-6%	2%
CCCCCCSc1cc(-c2nc3cc(C)ccn3c2NC2CCCCC2)ccc1OC	i	?	-2%	?	1%	6%
Nn1cnnc1N/N=C\c1ccc(-c2ccccc2[N+](=O)[O-])o1	2.1µM*	?	2%	7.3µM*	-23%	-24%
SMILES	KB-V1 MDR tox	MCF10A rerep	SW480 rerep	KB-3-1 cytotox	HT1080NT lethal	HT1080 IDH1KD tx
COc1cc(CNCCN2CCOCC2)ccc1OCc1cccc(Cl)c1	i	?	?	i	?	?
FC(F)(F)c1cc(N2CCNCC2)c2ccccc2n1	?	0%	-4%	i	-5%	4%
CCn1cc(C(=O)O)c(=O)c2cc(F)c(N/N=C/c3ccccc3)cc21	7.3µM*	?	-15%	?	-4%	-18%
CCOc1cc(C2C(C(=O)OC)=CN(Cc3ccc(Cl)cc3)C=C2C(=O)OC)ccc1O	i	?	?	i	-19%	?
Cc1ccc(Nc2nc(NCc3ccco3)c3ccccc3n2)cc1	?	?	?	?	?	23µM*
COc1ccc(NC(=O)c2ccc(CN(c3cc(Cl)ccc3C)S(=O)(=O)c3ccccc3)cc2)cc1OC	3.7µM*	16%	5%	i	0%	-7%
COc1cc(/C=N/NC(=O)NC23CC4CC(CC(C4)C2)C3)ccc1O	i	4%	-5%	i	26µM*	?
CCc1noc(C)c1C(=O)Nc1nc2ccc(S(C)(=O)=O)cc2s1	i	-3%	-4%	i	-5%	1%
CC(c1ccon1)N(C)C(=O)CCc1nnc(C2(c3ccc(Cl)cc3)CCC2)o1 (stereo unspecified)	?	0.58µM*	4%	i	-2%	7%
COc1ccc(CN2C(=O)c3cccc4cccc(c34)C2=O)cc1	i	-4%	18µM*	i	?	8%
Cc1c(Cc2ccccc2)c(=O)n2c([nH]c3ccccc32)c1C#N	13µM*	14%	-16%	?	21µM*	?
CCn1c(=N)c(C(=O)NC2CCCCC2)cc2c(=O)n3cccc(C)c3nc21	i	nt	nt	i	nt	nt
COc1cc(OC)cc(-c2c(-c3cccs3)c3cc(-c4ccc(OC)c(OC)c4)ccc3n2C)c1	i	16µM*	10%	i	?	1%
CCc1ccc(-c2cc(C)no2)cc1S(=O)(=O)N1CCOc2ccccc21	21µM*	?	26%	i	?	?
CC(C)NC(=S)N/N=C1\CCCc2ccccc21	i	23%	?	i	-8%	-4%
CC(C)Oc1ccc(CCC(=O)N/N=C/c2ccncc2)cc1	i	-1%	?	i	6%	-1%
Cc1ccsc1-c1nc(CN(C)C(C2CC2)C2CC2)c(C)o1	i	-7%	-4%	i	-13%	-14%
COc1cc(NC(=O)CN2C(=O)NC(c3ccccc3)(c3ccccc3)C2=O)cc(OC)c1	i	?	14%	i	-1%	-15%
